target: PUM1 PUF domain R5-LHA (Homo sapiens, UniProt Q14671 828-1176, C1007L;R1008H;Q1011A); assay: yeast three-hybrid, YBZ-1, SC-Leu-His + 0.5 mM 3-AT, 4 days; conditions: tags: N-Gal4 AD-HA kept; label: inside an RPR1-promoter hybrid RNA with tandem MS2 sites; ssRNA
Procedure, shortened: (§1)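 Sequencing with Illumina followed PCR amplification of the repeat regions from transformants grown four days on SC-Leu (input) or SC-Leu-His + 0.5 mM 3-AT (selection). The transformants were strain YBZ-1 with a LexA–MS2 coat fusion and a HIS3 reporter, carrying Pumilio-1 PUF domain libraries and matching RNA elements. The interaction score is the log change in variant frequency from input to selection, computed in log2 with a pseudocount of 1 for absent variants.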

Sequence of PUM1 PUF domain R5-LHA (Q14671 828-1176 C1007L/R1008H/Q1011A): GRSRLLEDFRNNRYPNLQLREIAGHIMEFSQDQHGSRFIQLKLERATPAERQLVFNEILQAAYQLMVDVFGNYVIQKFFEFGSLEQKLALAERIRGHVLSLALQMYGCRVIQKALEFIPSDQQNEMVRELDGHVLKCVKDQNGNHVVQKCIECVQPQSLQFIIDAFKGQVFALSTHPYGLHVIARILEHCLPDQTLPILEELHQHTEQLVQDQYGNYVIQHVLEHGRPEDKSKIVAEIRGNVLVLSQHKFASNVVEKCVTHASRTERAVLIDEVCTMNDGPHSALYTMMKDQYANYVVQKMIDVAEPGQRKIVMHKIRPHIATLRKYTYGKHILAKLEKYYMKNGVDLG

Row | Sequence | binding signal
1 | GGCUAGAACUAGUGGAUCCCCCGGCGCCCGGCGGCUCGAGCCCGGGUAAGUGUCAAUAGUCUGCAUGCCGCCGGGCGCCAUGCCUGCAGGUCGACUCUAGAAAACAUG | 3 log2 enrichment (interaction score)
2 | GGCUAGAACUAGUGGAUCCCCCGGCGCCCGGCGGCUCGAGCCCGGGUAAGUGUAAAUAGUCUGCAUGCCGCCGGGCGCCAUGCCUGCAGGUCGACUCUAGAAAACAUG | 2.04 log2 enrichment (interaction score)
3 | GGCUAGAACUAGUGGAUCCCCCGGCGCCCGGCGGCUCGAGCCCGGGUAAGUGUUAAUAGUCUGCAUGCCGCCGGGCGCCAUGCCUGCAGGUCGACUCUAGAAAACAUG | 4.62 log2 enrichment (interaction score)

target: PUM1 PUF domain R5-RRR (Homo sapiens, UniProt Q14671 828-1176, C1007R;Q1011R); assay: as above; conditions: tags: N-Gal4 AD-HA kept; label: inside an RPR1-promoter hybrid RNA with tandem MS2 sites; ssRNA
Sequence (Q14671 828-1176 C1007R/Q1011R): as the sequence (Q14671 828-1176 C1007L/R1008H/Q1011A) above, with L180R, H181R, A184R counted along it
Procedure, shortened: as §1

Row | Sequence | binding signal
4 | GGCUAGAACUAGUGGAUCCCCCGGCGCCCGGCGGCUCGAGCCCGGGUAAGUGUCAAUAGUCUGCAUGCCGCCGGGCGCCAUGCCUGCAGGUCGACUCUAGAAAACAUG | 4.35 log2 enrichment (interaction score)
5 | GGCUAGAACUAGUGGAUCCCCCGGCGCCCGGCGGCUCGAGCCCGGGUAAGUGUAAAUAGUCUGCAUGCCGCCGGGCGCCAUGCCUGCAGGUCGACUCUAGAAAACAUG | 2.32 log2 enrichment (interaction score)
6 | GGCUAGAACUAGUGGAUCCCCCGGCGCCCGGCGGCUCGAGCCCGGGUAAGUGUUAAUAGUCUGCAUGCCGCCGGGCGCCAUGCCUGCAGGUCGACUCUAGAAAACAUG | 4.33 log2 enrichment (interaction score)
7 | GGCUAGAACUAGUGGAUCCCCCGGCGCCCGGCGGCUCGAGCCCGGGUAAGUGUGAAUAGUCUGCAUGCCGCCGGGCGCCAUGCCUGCAGGUCGACUCUAGAAAACAUG | 1.36 log2 enrichment (interaction score)

target: PUM1 PUF domain R8-KFF (Homo sapiens, UniProt Q14671 828-1176, N1122K;Y1123F;Q1126F); assay: as above; conditions: tags: N-Gal4 AD-HA kept; label: inside an RPR1-promoter hybrid RNA with tandem MS2 sites; ssRNA
Sequence (Q14671 828-1176 N1122K/Y1123F/Q1126F): as the sequence (Q14671 828-1176 C1007L/R1008H/Q1011A) above, with L180C, H181R, A184Q, N295K, Y296F, Q299F counted along it
Procedure, shortened: as §1

Row | Sequence | binding signal
8 | GGCUAGAACUAGUGGAUCCCCCGGCGCCCGGCGGCUCGAGCCCGGGUAAGUGUAAAUAGUCUGCAUGCCGCCGGGCGCCAUGCCUGCAGGUCGACUCUAGAAAACAUG | 2.66 log2 enrichment (interaction score)
9 | GGCUAGAACUAGUGGAUCCCCCGGCGCCCGGCGGCUCGAGCCCGGGUAAGGGUAAAUAGUCUGCAUGCCGCCGGGCGCCAUGCCUGCAGGUCGACUCUAGAAAACAUG | 2.27 log2 enrichment (interaction score)
10 | GGCUAGAACUAGUGGAUCCCCCGGCGCCCGGCGGCUCGAGCCCGGGUAAGCGUAAAUAGUCUGCAUGCCGCCGGGCGCCAUGCCUGCAGGUCGACUCUAGAAAACAUG | 2.98 log2 enrichment (interaction score)

target: PUM1 PUF domain R1-YVR (Homo sapiens, UniProt Q14671 828-1176, S863Y;R864V;Q867R); assay: as above; conditions: tags: N-Gal4 AD-HA kept; label: inside an RPR1-promoter hybrid RNA with tandem MS2 sites; ssRNA
Sequence (Q14671 828-1176 S863Y/R864V/Q867R): as the sequence (Q14671 828-1176 C1007L/R1008H/Q1011A) above, with S36Y, R37V, Q40R, L180C, H181R, A184Q counted along it
Procedure, shortened: as §1

Row | Sequence | binding signal
11 | GGCUAGAACUAGUGGAUCCCCCGGCGCCCGGCGGCUCGAGCCCGGGUAAGUGUAAAUUGUCUGCAUGCCGCCGGGCGCCAUGCCUGCAGGUCGACUCUAGAAAACAUG | 6.97 log2 enrichment (interaction score)
12 | GGCUAGAACUAGUGGAUCCCCCGGCGCCCGGCGGCUCGAGCCCGGGUAAGUGUAAAUCGUCUGCAUGCCGCCGGGCGCCAUGCCUGCAGGUCGACUCUAGAAAACAUG | 6.93 log2 enrichment (interaction score)
13 | GGCUAGAACUAGUGGAUCCCCCGGCGCCCGGCGGCUCGAGCCCGGGUAAGUGUAAAUGGUCUGCAUGCCGCCGGGCGCCAUGCCUGCAGGUCGACUCUAGAAAACAUG | 3.38 log2 enrichment (interaction score)
